This is a sample that favours compounds with a hit; in the whole collection about 3.4% have one here.
GPR151 ag: activates the human receptor GPR151; Q8TDV0; PathHunter beta-arrestin GPR151 cells, luminescence; activation, % at 11.2 µM; hit rate 1% among 650,000; in the data active = activation above about 4.9%;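 note: 0% = median of compound wells and 100% = cells with positive control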
Target sequence (Q8TDV0 whole entry, looked up): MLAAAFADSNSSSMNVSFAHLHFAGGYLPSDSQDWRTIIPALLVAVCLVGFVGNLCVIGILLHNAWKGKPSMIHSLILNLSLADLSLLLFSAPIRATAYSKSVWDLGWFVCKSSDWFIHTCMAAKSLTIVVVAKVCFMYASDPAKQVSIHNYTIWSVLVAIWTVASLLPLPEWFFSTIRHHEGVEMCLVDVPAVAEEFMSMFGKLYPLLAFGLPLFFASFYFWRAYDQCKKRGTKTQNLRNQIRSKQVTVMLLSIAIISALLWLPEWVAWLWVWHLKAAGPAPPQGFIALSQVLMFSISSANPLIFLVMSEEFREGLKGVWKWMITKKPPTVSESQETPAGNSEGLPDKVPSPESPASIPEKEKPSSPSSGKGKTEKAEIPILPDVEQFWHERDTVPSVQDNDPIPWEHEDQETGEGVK
FBW7 act: activators of human E3 ligase FBW7 | Q969H0 | AlphaScreen FBW7–phospho-cyclin E peptide binding, activator screen | normalized activity (activation), % at 26.1 µM | hit rate 0.13% among 650,000 | AID 1259310; in the data active = normalized activity above about 1.9%;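 note: purified mutant Fbw7 with reduced substrate affinity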
MITF primary: human MITF inhibition, primary screen; inhibition, % at 2.6 µM; AlphaScreen MITF homodimerization, bead proximity signal; hit rate 0.91% among 650,000; AID 1259374; in the data active = inhibition above about 50%;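 note: 0% = vehicle wells with protein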
TEAD-YAP block: TEAD-YAP interaction inhibition; HEK-TIYL cells, TEAD-Gal4/YAP UAS-luciferase luminescence; inhibition, % at 9.12 µM; hit rate 1.4% among 640,000; in the data active = inhibition above about 32%;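 note: 0% = median of test compound wells and 100% = reference inhibitor wells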
* hit, by the source's call.

SMILES | GPR151 ag | FBW7 act | MITF primary | TEAD-YAP block
O=C(Nc1ccc2c3c(cccc13)CC2)c1cc(Br)ccc1Cl | 3 | -1 | -4 | 55*
CCOC(=O)C1=C(C)NC2=C(C(=O)c3ccccc32)C1c1cc(OC)c(OC)c(OC)c1 (centres undefined) | 0 | 0 | 6 | 53*
COc1ccccc1NC(=O)NCCCNc1nc2cc3c(cc2cc1C#N)OCO3 | 0 | 0 | -6 | 65*
Cn1c(SCC(=O)N2CCCC2)nnc1-c1ccccc1O | -1 | 0 | 24 | 58*
CCCCc1ccc(-c2nc(Nc3cc(Sc4ccc(F)cc4)cc([N+](=O)[O-])c3)c3ccccc3n2)cc1 | 1 | 0 | 10 | 57*
c1cnc(Nc2nc(NC3CC3)c3ncn(-c4ccsc4)c3n2)nc1 | 2 | 0 | 9 | 50*
Cc1ccc(-n2ncc3c(N4CCOCC4)ncnc32)c(C)c1 | 1 | 0 | 0 | 58*
CNC(=O)c1ccccc1Nc1cc(Nc2ccc(N3CCOCC3)cc2OC)ncc1Br | 0 | 0 | 14 | 9
COc1ccc(C(=O)c2ccc(OC)c(N)c2)cc1N | 0 | 0 | -10 | 36*
O=C(Nc1cnc2cnc(-c3ccc(O)cc3)cn12)c1cccs1 | 1 | 0 | 7 | 3
Cc1cnc(Nc2ccccn2)nc1NCc1cccc(C(F)(F)F)c1 | 4 | 0 | 3 | 47*
CCCCNC(=O)CSc1nnc(-c2cccnc2)n1-c1ccccc1OC | 0 | 0 | 4 | 10
C=CCOc1ccc(/C=C(\C#N)c2[nH]nc(N)c2C#N)cc1OC | 2 | 0 | -11 | -6
CCOC(=O)c1ccccc1NC(=O)CN1CCN(Cc2nc3ccccc3[nH]2)CC1 | 0 | 0 | 0 | 4
O=C(NN=C1CCN(Cc2ccccc2)CC1)C1CC1c1ccccc1 (centres undefined) | 3 | 0 | 1 | 4
CN1CCOCCOCCN(C)CCN(C)CC1 | -1 | 0 | 3 | 1
Oc1ccc(Cl)c(C(Nc2ccccn2)c2ccc3cccnc3c2O)c1 (centres undefined) | 1 | 0 | 6 | 81*
CCOc1ccc(NC(=O)c2cccc(O)c2)cc1 | -6 | 0 | 7 | 80*
O=C(NNC(=O)c1ccc(Br)cc1)Nc1ccc(Cl)c(Cl)c1 | 2 | 0 | 10 | 0
CC(=O)/C(CCN(C)C)=N\O | 0 | 0 | -2 | 7
Cc1ccc(/C=C2\N=C(c3c(-c4ccccc4)noc3C)OC2=O)cc1 | -1 | 0 | 17 | 1
Cc1ccc(-c2c[n+]3ccccc3n2-c2ccccc2)cc1 | 1 | 0 | -9 | 80*
FC(F)(F)c1cccc(-c2nc(-c3c[nH]c4ccccc34)[nH]c2-c2ccccc2)c1 | 3 | 0 | -12 | -3
COc1ccc(NC2=C(Cl)C(=O)N(Cc3ccccc3)C2=O)c(OC)c1 | 0 | 0 | 13 | 11
O=c1c2ccccc2nc(SCc2ccccc2F)n1Cc1ccc2c(c1)OCO2 | 2 | 0 | 5 | -5
SMILES | GPR151 ag | FBW7 act | MITF primary | TEAD-YAP block
COc1ccc(-c2nc3cc(C(C)C)ccc3o2)cc1N | -1 | 0 | 10 | 66*
CCOc1ccc(S(=O)(=O)Nc2ccc3oc(C)c(C(=O)OC(C)C)c3c2)cc1 | -1 | 1 | 10 | 8
O=C(CSc1nnnn1-c1cccc(F)c1)c1ccc2c(c1)OCCO2 | 1 | 0 | -9 | 78*
N#Cc1cccc(NC(=O)C[n+]2c(N)sc3ccc4ccccc4c32)c1 | 0 | 0 | -2 | 43*
CCCn1c(=O)c2c(nc3n(-c4ccc(C(=O)OCC)cc4)c(C)cn23)n(C)c1=O | 0 | -1 | 9 | -4
CCN1CCc2c(sc(NC(C)=O)c2-c2nc3ccccc3s2)C1 | 0 | 0 | 10 | 69*
COc1ccc(C(C[N+](=O)[O-])Sc2cccc3cccnc23)cc1 (centres undefined) | -1 | -1 | 16 | 57*
CCN(CC)c1ccc(/C=N/Nc2nc3ccccc3n2C)cc1 | 0 | 0 | 27 | -19
N#CC(C#N)=C(N)/C(C#N)=C/c1ccc(-c2cc(Cl)ccc2Cl)o1 | 0 | 0 | -1 | -3
CCOc1ccccc1OCCCN1CCNCC1 | 0 | 0 | -8 | -5
COc1ccc(C2CC(=O)c3c([nH]c(C(=O)OCCOC(C)C)c3C)C2)cc1OC (centres undefined) | 1 | 0 | 10 | 32*
COc1ccc(NC(=O)N2CCCC2C(=O)Nc2ccc3c(c2)OCCO3)cc1 (centres undefined) | 0 | 0 | -1 | -4
O=C1COc2ccc(C(=O)O)cc2N1 | 0 | 0 | 9 | 7
